IL1B secr inh – blocks inflammasome-driven IL-1 beta release | THP-1 LPS/ATP IL-1B secretion, AlphaLISA, 16 h; stronger effect = lower value | activity change, % at 57.5 µM | 360,000 compounds, 4.7% hits | AID 743279; in the data active = activity change below about -50%; inconclusive = mostly about -30% to -49%; note: % is set by controls: 0 for no effect and ±100 for the full control effect
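THP-1 cells pretreated 1 hr with compounds (up to 57.5 uM final), then stimulated with LPS (250 ng/mL final) plus ATP (1.25 mM final); secreted IL-1B measured by AlphaLISA after 16 hr, decreased signal indicating inhibition.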
ATXN viability – viability counter-screen for ATXN expression inhibitors; 400,000 compounds, 0.49% hits; S2 cells (HEK-293 line with an ATXN2-luciferase reporter) viability, CellTiter-Fluor protease fluorescence, 24 h; Potency, µM (top dose mostly 56.7 µM), usual class: cytotoxic; AID 651635; note: potency is the fitted concentration of half-maximal effect; nearly all actives have a fitted effect of over 40% in size
USP1-UAF1 inh – inhibitors of human USP1/UAF1 deubiquitinase. Potency, µM (titrated, usually from 57.1 µM), inactives show top-dose activity change, negative = inhibition, actives largely listed as inhibitors. 390,000 compounds, 0.23% hits. O94782. AID 743255. recombinant USP1/UAF1, Ub-Rhodamine cleavage fluorescence; note: potency is the fitted concentration of half-maximal effect; % is set by controls: 0 for no effect and ±100 for the full control effect; nearly all actives have a fitted effect of over 60% in size
Target sequence (O94782 whole entry, looked up): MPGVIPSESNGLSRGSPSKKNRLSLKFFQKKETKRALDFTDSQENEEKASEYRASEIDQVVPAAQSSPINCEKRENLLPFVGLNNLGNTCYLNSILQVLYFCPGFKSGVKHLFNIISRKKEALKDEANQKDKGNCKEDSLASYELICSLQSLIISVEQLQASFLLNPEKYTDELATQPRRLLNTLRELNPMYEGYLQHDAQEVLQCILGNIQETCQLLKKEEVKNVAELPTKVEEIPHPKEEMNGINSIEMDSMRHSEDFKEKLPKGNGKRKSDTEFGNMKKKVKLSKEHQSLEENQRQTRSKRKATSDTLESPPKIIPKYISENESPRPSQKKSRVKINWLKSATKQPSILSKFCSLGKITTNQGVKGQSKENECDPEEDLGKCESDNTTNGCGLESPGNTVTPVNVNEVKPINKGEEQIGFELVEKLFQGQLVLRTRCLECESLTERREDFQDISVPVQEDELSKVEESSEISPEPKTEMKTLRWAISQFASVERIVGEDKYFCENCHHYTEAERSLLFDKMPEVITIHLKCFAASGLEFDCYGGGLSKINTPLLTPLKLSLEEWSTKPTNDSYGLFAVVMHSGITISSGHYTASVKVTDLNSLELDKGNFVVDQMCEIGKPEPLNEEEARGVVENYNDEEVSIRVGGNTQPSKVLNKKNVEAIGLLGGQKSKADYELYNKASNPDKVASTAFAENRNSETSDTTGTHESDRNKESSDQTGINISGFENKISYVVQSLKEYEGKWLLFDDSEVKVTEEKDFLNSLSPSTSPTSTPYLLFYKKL
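USP1/UAF1 complex (1 nM) preincubated 15 min at room temperature with compound, then Ub-Rho substrate (150 nM final) added. Kinetic fluorescence at 480/540 nm over 6 reads at 60 s intervals; 50 mM HEPES pH 7.8, 0.5 mM EDTA, 0.1 mg/ml BSA, 1 mM TCEP, 0.01% Tween-20.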
USP2a inh – USP2a (human) protease inhibition; AID 463254; 330,000 compounds, 0.01% hits; Potency, µM (top dose mostly 38.3 µM), inactives show at the top dose activity change, negative = inhibition, actives largely listed as inhibitors; O75604; USP2 core, Ub-CHOP2 coupled fluorogenic reporter, 485/531;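 note: potency is the fitted concentration of half-maximal effect; plate controls were DMSO wells for no effect and full inhibition by NEM control for full effect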
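Cell-free coupled assay: 10nM USP2 core preincubated 30min RT with compound in Tris-HCl pH 8.0/CaCl2/CHAPS buffer, then 25nM Ub-CHOP2 and 25nM reporter substrate; fluorescence (Ex 485/Em 531) read after 60min RT, normalized to NEM inhibition, concentration-response curves fitted.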
ATXN2 expr inh – reduces ATXN2 reporter expression in HEK-293 cells; HEK-293 ATXN2-luciferase reporter, luminescence, 24 h; Potency, µM (doses to about 57 µM), inactives show top-dose activity change, negative = inhibition, actives largely listed as inhibitors; 360,000 compounds, 0.72% hits; note: potency is the fitted concentration of half-maximal effect; % is set by controls: 0 for no effect and ±100 for the full control effect; nearly all actives have a fitted effect of over 55% in size
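qHTS (up to 57 uM final) was run with 24 h compound exposure of reporter cells at 37 °C. Each well was multiplexed: SteadyGlo luminescence measured ATXN2-luciferase expression after a fluorogenic Gly-Phe-AFC viability readout (25 uM final).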
Active calls of the source: *; i = inactive; u = inconclusive; x = no result shown; [ ] = remark or other dose. Only some compounds are listed: those with a hit (about 4.8% of all), similar ones and a draw of the others. Unless noted, calls come from the whole dose curve; as a rule, active = well fitted curve in the direction sought with a large enough effect; inconclusive = small, poorly fitted or top-dose-only effect, or another doubt; inactive = no such curve, though single readings can be large; an effect the other way counts as inactive or inconclusive.

SMILES	IL1B secr inh	ATXN viability	USP1-UAF1 inh	USP2a inh	ATXN2 expr inh
c1cncc(Nc2nc(-c3ccncc3)cs2)c1	u	i	-12%	-1%	21%
CC(C)(C)c1cc(NCCCn2ccnc2)n2ncc(-c3ccccc3)c2n1	-97*	i	-13%	-3%	70%
C=CC[C@@H](CC(=O)OC(C)(C)C)C(=O)OC[C@@H]1CCCN1C(=O)[C@@H](CC=C)CC(=O)N(CCO)Cc1ccccc1	-55*	u	-15%	-1%	-24%
CCN1CCN(c2cc(N3CCc4ccccc4C3)c(F)cc2[N+](=O)[O-])CC1	-104*	i	-11%	1%	-33%
CS(=O)(=O)c1sc(C#N)c2c1C(=O)CC(c1ccccc1)C2 (centres undefined)	-113*	6.3µM*	u	0%	5µM*
CC(=O)Nc1nc(C)c(-c2csc(Nc3cccc([N+](=O)[O-])c3)n2)s1	-51*	i	-1%	-1%	u
O=C(/C=C/c1ccco1)c1ccccc1O	-10	u	-14%	-1%	19%
COc1ccc(-c2nonc2NC(=O)c2ccco2)cc1OC	12	i	-11%	4%	x
COC(=O)CSc1nc2ccc(NC(=O)c3ccccc3C(=O)N3CCOCC3)cc2s1	-65*	i	-1%	3%	5%
Cc1ccc(O)c(CNc2nc3ccccc3n2C(C)C)c1	-3	i	-20%	0%	-7%
C/C(=N\Nc1cc(-c2ccccc2)nc(-c2ccc(Br)cc2)n1)c1cccc(N)c1	-6	i	-8%	x	6%
O=C(NC(c1cccnc1)c1ccc2c(c1)OCO2)C1CCN(CCOc2ccc(Cl)cc2Cl)CC1 (centres undefined)	-68*	u	x	x	u
CN(C(=S)NC(=O)/C=C/c1ccc(F)cc1)C1CCCCC1	-66*	i	-23%	5%	16%
CCO[C@H]1OC(C(=O)N2CCN(Cc3ccc4c(c3)OCO4)CC2)=C[C@@H](c2csc3ccccc23)[C@@H]1CCCO	-61*	u	-23%	0%	u
CCOC(=O)Cn1cc(/C=C(\C#N)C(=O)N2CCOCC2)c2ccccc21	-95*	i	-1%	9%	17%
CC(=O)OCCCNc1cc(SCc2ccco2)c2nonc2c1[N+](=O)[O-]	-103*	i	0%	0%	-32%
CCCn1ncc(CN2CCC(n3nccc3NC(=O)CCc3ccccc3)CC2)c1C	0	i	-15%	4%	2%
CNC1[C@H](O)C(O[C@@H]2C(O)C(O[C@H]3O[C@H]([C@@H](C)NC)CC[C@H]3N)[C@@H](N)C[C@H]2N)OC[C@]1(C)O (some centres undefined)	x	x	x	x	-5%
COc1ccc2[nH]c3nc(SCC(=O)Nc4cccc(NC(C)=O)c4)nnc3c2c1	-52*	i	-4%	0%	-5%
CCCc1cc(=O)[nH]c2nnc(SCC(=O)Nc3ccc4c(c3)OCCO4)n12	14	i	u	2%	-7%
COc1ccccc1CNC(=O)N1CCN(c2ccccc2C)CC1	10	i	-16%	0%	4%
COc1ccc(NC(=O)c2ccc(C)cc2)c[n+]1[O-]	7	i	-4%	3%	16%
CCCCCOc1ccc(C2c3c(oc4ccccc4c3=O)C(=O)N2c2nc(C)c(C)s2)cc1OCC (centres undefined)	x	i	-3%	x	19%
CCC(CC)C(=O)N(CCc1ccc(OC)cc1)Cc1nc2ccccc2c(=O)[nH]1	-54*	u	-10%	3%	-12%
Cc1ccc(-c2csc(NS(=O)(=O)c3cccc(F)c3)n2)o1	-15	i	-12%	0%	16%
SMILES	IL1B secr inh	ATXN viability	USP1-UAF1 inh	USP2a inh	ATXN2 expr inh
c1ccc(-c2nc(N3CCOCC3)c3ccccc3n2)nc1	3	u	-11%	1%	-26%
Cc1cc(C)cc(NC(=S)Nc2ccc3cn[nH]c3c2)c1	-53*	i	-4%	-1%	12%
CN1CCN(c2ccccc2NC(=O)c2ccc(Br)o2)CC1	-52*	i	-15%	-1%	-21%
COc1ccc(NC(=O)CN(C)C(=O)c2cn(-c3ccccc3)nc2-c2cccs2)cc1	-16	i	-10%	1%	0%
CCCS(=O)(=O)c1c(S(=O)(=O)CCC)c2c(C)cccn2c1C(N)=O	9	i	15%	-2%	-3%
c1ccc(N/N=C(\Cc2nc3ccccc3[nH]2)c2ccccc2)cc1	-68*	i	-14%	-2%	47%
CCOC(=O)C1=C(C)N(c2ccc(OC)cc2)C(=O)/C1=C\c1cccs1	-60*	i	3%	0%	-5%
CCN1CCCC1CNC(=O)c1cnn(-c2nccc(-c3cccs3)n2)c1C(C)C (centres undefined)	x	i	x	x	x
CCn1cc(CNC(=O)c2cccc([N+](=O)[O-])c2)c(C)n1	22	i	-9%	4%	1%
CCOC(=O)N1CCC(N2Cc3cccc(C(=O)Nc4ccc(F)cc4)c3C2=O)CC1	1	i	-20%	-1%	-8%
CCOc1ccc(S(=O)(=O)N2CCCCC2)cc1NC(=O)Cc1ccc(OC)cc1	-1	i	-22%	x	x
CCCCOC(=O)Nc1ccc(C(C)C)cc1	-60*	i	-14%	-1%	65%
CCCS(=O)(=O)c1ncc(Cl)c(C(=O)N2CCN(c3ccc(OC)cc3)CC2)n1	x	x	-5%	x	x
Cc1ccc(/C=C2/C(=O)ON=C2c2ccccc2)o1	-12	i	-1%	2%	x
O=c1c2ccccc2sn1-c1cc(S(=O)(=O)N2CCOCC2)ccc1N1CCCC1	-107*	i	-13%	4%	-12%
Cc1ccc2[nH]cc(C(=O)CCl)c2c1	-101*	u	-19%	-1%	u
O=C1NCCN1CCNc1nc(NCc2ccccc2)nc2ccsc12	6	u	x	x	-3%
O=C(O)c1cccc(NC(=O)c2cccc(NC(=O)C3CCCO3)c2)c1 (centres undefined)	-8	i	-8%	2%	8.9µM*
CCc1ccc(-c2cc(C(=O)N/N=C/c3c[nH]c4ccccc34)[nH]n2)cc1	-53*	u	-4%	-9%	-10%[11.3 µM]
Cn1c(=O)c([N+](=O)[O-])c(NCCc2ccccc2)c2ccccc21	-10	i	-9%	5%	-11%
Cc1cc(C)c2cc(CN(CCN3CCCC3)C(=O)Nc3ccc(F)cc3)c(=O)[nH]c2c1	-80*	i	-4%	-1%	-20%
COc1ccc(OC)c(-c2cc(Cl)c3c(c2)CC(CNC(=O)c2coc4c2C(=O)CCC4)O3)c1 (centres undefined)	x	i	x	x	x
CC(C)N(C(=O)COC(=O)c1ccc(Cl)s1)c1ccccc1	0	i	-15%	2%	4%

High-throughput results: PubChem BioAssay, National Center for Advancing Translational Sciences (NCATS)
